# BCLXL inh: blocks human Bcl-xL binding to Bim BH3 peptide; Q07817; GST-Bcl-xL / FITC-Bim BH3 peptide fluorescence polarization; inhibition, % at 10.9 µM; actives 0.7% (n = 320,000);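 active = inhibition above the mean of all tested compounds plus 3 SD, cutoff set per campaign, cut at about 30% in these data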;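 note: inhibitors lower millipolarization by displacing the labeled peptide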
# Bim-Mcl-1: disrupts Bim peptide binding to human Mcl-1 | Q07820 | Bead-based flow cytometry, Bim peptide-Mcl-1 binding | inhibition, % at 10 µM | actives 0.1% (n = 190,000) | AID 1009; in the data active = inhibition above about 40%
# Mcl1-Noxa inh: Mcl-1/Noxa interaction inhibition; inhibition, % at 21.7 µM; Q07820; TR-FRET Mcl-1/Noxa peptide binding, 2 h; AID 1022; actives 1.5% (n = 220,000);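 active = compounds that cut the protein-peptide binding signal by more than 50% relative to plate controls in a single-dose test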;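 note: His-tagged Mcl-1 with rhodamine Noxa BH3 peptide and terbium anti-His antibody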
# GLD-1 RNA inh: GLD-1-TGE RNA interaction inhibition (C. elegans); purified GLD-1 + fluorescein TGE RNA, fluorescence polarization; inhibition, % at 5.96 µM; actives 0.44% (n = 320,000); AID 2280;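 active = percent inhibition above a per-plate cutoff, the plate mean of test compounds plus 3 SD, cut at about 30% in these data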
# Target sequence (Q17339 whole entry, looked up): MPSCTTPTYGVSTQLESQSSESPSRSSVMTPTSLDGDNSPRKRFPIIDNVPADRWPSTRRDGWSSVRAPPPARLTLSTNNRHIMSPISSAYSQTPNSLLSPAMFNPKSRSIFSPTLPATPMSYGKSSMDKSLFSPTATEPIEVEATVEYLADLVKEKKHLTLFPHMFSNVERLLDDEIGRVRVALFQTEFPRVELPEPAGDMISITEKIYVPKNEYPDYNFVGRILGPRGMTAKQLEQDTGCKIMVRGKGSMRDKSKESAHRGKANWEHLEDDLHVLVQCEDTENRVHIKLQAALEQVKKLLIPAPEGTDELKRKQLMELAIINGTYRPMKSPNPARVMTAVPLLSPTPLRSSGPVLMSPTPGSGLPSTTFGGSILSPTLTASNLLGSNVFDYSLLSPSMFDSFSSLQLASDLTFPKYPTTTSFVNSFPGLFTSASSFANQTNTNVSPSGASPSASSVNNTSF
# MCL1 BIM primary: inhibitors of human MCL1 binding to BIM-BH3 peptide | actives 0.68% (n = 320,000) | inhibition, % at 10.9 µM | Q07820 | AID 2057 | GST-MCL1 / FITC-Bim-BH3 fluorescence polarization;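 active = inhibition above the mean inhibition of all tested compounds plus 3 SD, set per campaign, cut at about 40% in these data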;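 note: higher means more loss of mP so more displacement of Bim peptide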
# Mcl1-Bid inh: disrupts binding of human Mcl-1 to Bid peptide. Q07820. TR-FRET Mcl-1/Bid-Dy647 peptide binding, 1536-well. inhibition, % at 21.7 µM. actives 0.97% (n = 220,000). AID 1021;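 active = compounds that cut the binding signal by more than half at the single screening dose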;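 note: His-tagged Mcl-1 with europium anti-His antibody binding Bid BH3 peptide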
# BCLXL inh confirm: counter-screen for MCL1 inhibitors: confirmation of human Bcl-xL inhibitors | shares compounds with MCL1 BIM primary | GST-Bcl-xL / FITC-Bim BH3 peptide FP binding | inhibition, % at 10.9 µM | actives 54% (n = 1,700) | AID 2166;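 active = inhibition above a cutoff equal to the mean inhibition of all tested compounds plus 3 SD, cut at about 30% in these data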
# MCL1 BIM confirm: MCL1-BIM-BH3 interaction inhibition, confirmation. shares compounds with MCL1 BIM primary. GST-MCL1 / FITC-Bim-BH3 fluorescence polarization. inhibition, % at 10.9 µM. actives 61% (n = 1,700). AID 2168;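 active = inhibition above the average of all tested compounds plus 3 SD, cut at about 40% in these data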
# Numbers stand for hits; . = inactive; / = no result given; + = active, no number. Rows were chosen to be rich in hits. Some 2.3% of all compounds tested hit in one or more screens of this group.
SMILES,BCLXL inh,Bim-Mcl-1,Mcl1-Noxa inh,GLD-1 RNA inh,MCL1 BIM primary,Mcl1-Bid inh,BCLXL inh confirm,MCL1 BIM confirm
Cc1ccc(N2C3=C(C(=O)CC(C)(C)C3)C(c3cn(C)nc3C)C3=C2CC(C)(C)CC3=O)cc1,93,/,/,88,104,/,116,158
Oc1ccccc1C1CC(c2cccs2)=NC(c2cccc(Br)c2)N1 (centres undefined),.,.,.,.,.,.,/,/
O=C(CSc1nnc(-c2ccco2)c(-c2ccco2)n1)c1ccccc1,.,.,96.4,.,43.3,.,43.1,77.6
CCCc1cc(=O)n2[nH]c(-c3ccc(Cl)cc3)cc2n1,.,/,/,.,.,/,/,/
CCOC(=O)c1c(/N=C/c2cccc([N+](=O)[O-])c2O)sc(C)c1C,45,.,.,.,55,.,.,.
O=c1[nH]n2c(=O)c3c([nH]c2c1N=Nc1cccc(Cl)c1)CCC3,.,.,58,.,42,.,.,.
O=C(CSc1cccc2cccnc12)N/N=C/c1cccc(O)c1,.,.,.,.,.,.,/,/
O=C(OCCc1ccccc1)c1cc(O)c(O)c(O)c1,.,/,/,.,54,/,41,75
NS(=O)(=O)c1ccc(CNC(=O)c2cc(-c3cccnc3)nc3ccc(Br)cc23)cc1,.,/,/,.,51.0,/,.,.
O=C(NC1CC2CCCC(C1)N2C(=S)Nc1ccc(Cl)cc1)C1CC1 (centres undefined),.,/,/,.,.,/,/,/
COc1ccc(NC(=O)C2Cc3ccccc3CN2C(=O)c2ccccc2)cn1 (centres undefined),80.9,.,.,55.4,76.7,.,75.2,93.0
CCCCC1=CC2=CC(=O)C(C)(O)C(=O)C2=CO1 (centres undefined),.,/,/,.,.,/,/,/
CC(=O)Oc1cccc(N2C(=O)C3C4C=CC(CC4)C3C2=O)c1 (centres undefined),.,/,/,.,.,/,/,/
CCN1CCN(CNC(=O)c2cnccn2)CC1,.,.,.,.,.,.,/,/
CCCCC1=CC2=C(c3ccco3)C(=O)C(C)(OC(=O)c3ccc(OC)cc3)C(=O)C2=CN1CCCN(CC)CC (centres undefined),49,/,.,34,53,.,158,+
COc1cccc(C(=O)NN2CC(O)=C(c3nc(C)cs3)C2=N)c1,.,/,.,.,.,.,/,/
O=[N+]([O-])c1ccc(O)c(N=Cc2sc3ccccc3c2O)c1,.,.,53,.,.,.,/,/
CC(=O)N1CCc2c(sc(NC(=O)C3CCN(S(=O)(=O)c4cccs4)CC3)c2C(N)=O)C1,.,/,/,.,.,/,/,/
Cc1ccc2nc3c(cc(C(=O)NCc4ccco4)c(=N)n3C3CCCC3)c(=O)n2c1,69,/,/,37,83,/,74,94
O=C1OCC=C1NNC(=O)c1cccnc1,.,.,.,.,.,.,/,/
COc1cccc(C(=O)OCC(=O)NCCCc2ccccc2)c1,.,/,/,.,.,/,/,/
Cc1ccc(C)n1Cc1ccc(C(=O)O)cc1,41,.,62,.,92,.,36,110
CSc1ccc(C2C(C#N)=C(N)Oc3cc4c(cc32)OCO4)cc1 (centres undefined),.,.,.,.,43,.,.,.
CCN(CC)S(=O)(=O)c1cccc(C(=O)N/N=C2\CCCC(=O)C2)c1,41,/,.,114,56,.,.,.
Cc1c(Cl)cnc(NC(=O)COC(=O)c2ccc([N+](=O)[O-])s2)c1Cl,42,.,94,.,61,.,34,48
SMILES,BCLXL inh,Bim-Mcl-1,Mcl1-Noxa inh,GLD-1 RNA inh,MCL1 BIM primary,Mcl1-Bid inh,BCLXL inh confirm,MCL1 BIM confirm
O=C1CN(C(=O)NCCC(=O)NC2CCCCC2)c2ccccc2N1,.,/,/,.,69,/,.,.
COc1cc2c(cc1OC)C(C)N(C(=O)Nc1ccc(F)cc1)CC2 (centres undefined),.,/,/,.,.,/,/,/
COc1ccc(NC(=O)c2sc3nc(-c4cccnc4)ccc3c2N)cc1,108,/,.,69,112,52,113,137
NC(N)=NS(=O)(=O)c1ccc(NC(=S)NC(=O)/C=C/c2ccco2)cc1,.,.,.,.,.,.,/,/
Cc1c(N2C(=O)c3ccc4c5c(ccc(c35)C2=O)CC4)c(=O)n(-c2ccccc2)n1C,.,.,96,.,52,.,33,78
O=[N+]([O-])c1cc(CN2CCCC2)c2cccnc2c1O,.,.,75,.,88,.,.,94
Cc1ccccc1-c1nc(Cc2ccccc2)no1,.,.,.,.,44,.,.,.
COc1ccccc1N1CCN(CC(=O)c2c[nH]c3ccccc23)CC1,.,/,.,.,.,.,/,/
O=C(O)CC(C(=O)O)N1C(=O)/C(=C/c2ccc(-c3nc4ccccc4s3)o2)SC1=S (centres undefined),.,.,.,.,.,.,/,/
NS(=O)(=O)c1ccc(N=Nc2c[nH]c(=O)c(O)c2)cc1,130,/,.,39,163,.,169,195
CCN(C(=O)c1ccco1)c1nnc(-c2cccnc2)s1,.,/,/,.,.,/,/,/
Cc1ccc(S(=O)(=O)Nc2ccc(Br)cc2C(NCC(=O)O)c2ccccc2)cc1 (centres undefined),.,.,.,.,.,.,/,/
COc1ccc(Nc2nnc(SCC3CCCO3)s2)cc1 (centres undefined),.,.,.,.,.,.,/,/
CCCCNC(=O)c1ccc(Cn2c(=S)[nH]c3c([nH]c4ccc(OC)cc43)c2=O)cc1,.,.,.,.,.,.,/,/
Cc1cc2nc(-c3ccc(SCC(=O)NC(C)C)nc3)[nH]c2cc1C,.,.,.,.,.,.,/,/
Oc1ccc(/C=N/Nc2ncnc3c2ncn3Cc2ccccc2)cc1O,.,.,.,.,57,.,.,.
COc1ccc(CN2C(=O)c3cccnc3C2=O)cc1S(=O)(=O)NCc1ccco1,.,/,/,.,.,/,/,/
N#C/C(=C\c1cccnc1)C(=O)Nc1ccc(C(=O)O)cc1,.,.,.,.,.,.,/,/
Cc1ccc2c(c1)CCCN2CC(=O)N(C)c1c(N)n(Cc2ccccc2)c(=O)[nH]c1=O,122,/,/,.,141,/,132,147
Oc1cc2c(cc1O)[C@H]1c3ccc(O)c(O)c3OC[C@@]1(O)C2,.,/,/,.,57.2,/,76.2,107.7
CN(C)c1ccc(N2C(=O)CSC2=S)cc1,39,.,.,.,46,.,.,.
CCC(=O)Nc1ccc2nc3c(=O)[nH]c(=S)[nH]c3nc2c1,61,/,/,.,98,/,107,161
CCOC(=O)NC1(Nc2ccc(C)cc2)Oc2ccccc2O1,.,.,.,.,58,.,41,46
O=C1/C(=C/c2cccc(F)c2)Oc2cc(O)ccc21,75,/,/,70,66,/,83,98
O=C(O)c1cc(S(=O)(=O)Nc2ccc(N3CCCCC3)cc2)ccc1Cl,.,.,.,.,.,.,/,/
COc1ccc(S(=O)(=O)N(C)C[C@H]2Oc3c(NC(=O)Nc4c(C)noc4C)cccc3C(=O)N([C@@H](C)CO)C[C@H]2C)cc1,/,/,/,.,/,/,/,/
